# Source: PubChem
# Many of the other results were omitted from the sample, so hits are more common in it than they were.
# RmlC RmlD mix – RmlC/RmlD inhibition, mixture screen | RmlC/RmlD coupled enzyme inhibition, 384-well mixture HTS | inhibition, % at 5.5 µM | 0.39% of 110,000 active; in the data active = inhibition above about 30%, passing the limit was not always enough
# HIV RNase H inh – blocks HIV-1 RNase H cleavage of RNA/DNA duplex. P04585. AID 565. RT-RNase H RNA/DNA duplex cleavage, fluorescence. 1.9% of 65,000 active. inhibition, % at 10 µM; in the data active = inhibition above about 50%
# RmlCD artifact – shows fluorescent artifact in RmlC/RmlD assay, dose-response counter-screen. shares compounds with RmlC RmlD mix. RmlC/RmlD assay fluorescence artifact counter-screen. calls only. 96% of 360 active. AID 1696; call rule not given here;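 note: compound alone with no enzyme and no substrates present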
# Numbers stand for hits; . = inactive; ? = inconclusive; / = not tested or not shown; + = active, no number.
SMILES,RmlC RmlD mix,HIV RNase H inh,RmlCD artifact
CCOc1ccc(NC(=O)C2=C(C)C(=O)OC23CCC(C)CC3)cc1 (centres undefined),.,/,/
C=CCOC(=O)C1=C(C)NC(SCC(=O)NC(=O)OCC)=C(C#N)C1c1cccnc1 (centres undefined),30,.,+
Cc1nn(-c2ccc(F)cc2)c2sc(C(=O)OC3CCOC3=O)cc12 (centres undefined),47,.,+
CC(=O)N(Cc1cc(=O)[nH]c2ccccc12)c1ccccc1,.,.,/
COc1ccc(-c2nc3n(n2)C(c2ccccc2Cl)C(C(N)=O)=C(C)N3)cc1 (centres undefined),.,.,/
Cc1ccc(C(=O)O)cc1N=Cc1cc(Br)cc(Br)c1O,/,/,+
COc1ccc(-c2cc(=Nc3ccc(C)cc3)c3ccccc3o2)cc1,.,/,/
Cc1ccccc1OCC(O)Cn1c(NCc2ccccc2)nc2c1c(=O)[nH]c(=O)n2C (centres undefined),.,/,/
CC(=O)c1cccc(NC(=O)C(OC(=O)/C=C/c2ccc3c(c2)OCO3)c2ccccc2)c1 (centres undefined),.,/,/
Cc1sc(NC(=O)c2ccc(OCC(C)C)cc2)c(C(N)=O)c1-c1ccc(Cl)cc1Cl,.,/,/
N#CNC1=NCN(Cc2ccccc2)CN1,.,.,/
COCCOC(=O)c1c(C)n(C)c2ccc(OC(=O)C3CC3)cc12,.,.,/
COC(=O)c1cc(Nc2ncnc3c2cnn3-c2ccccc2)cc(C(=O)OC)c1,/,.,/
O=C(CSc1nccc2ccccc12)N1CCN(c2ccccn2)CC1,/,.,/
CC1(C)CCCN(C(=O)c2coc(=O)c(Br)c2)C1,54,.,+
COCC(C)OC(=O)c1c(N)n(Cc2ccco2)c2nc3ccccc3nc12 (centres undefined),56,.,+
CCOC(=O)CN1C(=O)C(O)(CC(=O)c2cccc(OC)c2)c2ccccc21 (centres undefined),?,.,/
COc1ccc(Cn2nnnc2C(c2cc3cc(C)ccc3[nH]c2=O)N2CCOCC2)cc1 (centres undefined),.,.,/
O=C(c1ccc(CS(=O)(=O)c2cccc(C(F)(F)F)c2)o1)N1CCN(c2ccccn2)CC1,.,.,/
CC(C)OC(=O)c1cccnc1SCc1cc(=O)n2ccccc2n1,.,.,/
CCc1cc2c(CN3CCN(CCO)CC3)cc(=O)oc2cc1O,61,.,+
CCn1c(C)nc2cc(C(=O)N/N=C(\C)c3ccc(OC)cc3O)ccc21,/,/,+
CCOC(=O)C1(C)NC(c2ccc(OC)cc2OC)C2C(=O)N(c3cccc(OC)c3)C(=O)C21 (centres undefined),.,.,/
Cc1ccc(-c2cn3cccnc3n2)cc1NC(=O)c1ccc(Br)o1,70,.,+
O=C(O)c1ccc(N2Cc3ccccc3C2)cc1O,.,/,/
SMILES,RmlC RmlD mix,HIV RNase H inh,RmlCD artifact
O=C1CCC(C(=O)O)(c2ccccc2)C1 (centres undefined),.,.,/
CC1=C(C#N)C(c2ccoc2)C(C(=O)OCc2ccccc2)=C(N)S1 (centres undefined),.,.,/
CCOc1ccc2c3c(c(=O)oc2c1OCC)CCCC3,.,/,/
CCOc1ccccc1C1CC(=O)NC(SCC(=O)Nc2nccs2)=C1C#N (centres undefined),.,/,/
C[C@]1(C(=O)NCc2cc(F)cc(C(F)(F)F)c2)C=C[C@@H](Cc2ccccc2)N1C(=O)c1ccccc1,.,/,/
CSc1nnc2c(n1)OC=Nc1ccccc1-2,.,.,/
COc1ccc(C(=O)Nc2oc(-c3ccccc3)c(-c3ccccc3)c2C#N)cc1,.,/,/
CC1=C(C(=O)OCc2ccccc2)C(c2ccc(Cl)cc2Cl)NC(=O)N1CCCC(=O)O (centres undefined),.,/,/
Cc1oc2cc(OCC(=O)O)ccc2c(=O)c1Oc1ccccc1,.,.,/
CCOC(=O)C[C@H]1c2ccccc2S(=O)(=O)N1Cc1cccc(C(F)(F)F)c1,.,/,/
CCOC(=O)c1cc2cc3ccccc3cc2[nH]1,125,/,+
CC1=CC(c2ccccc2)n2nc(NS(=O)(=O)c3ccc(C)cc3)nc2N1 (centres undefined),54,.,+
O=C(Nc1ccccc1Cl)ON=C1c2ccccc2-c2ccccc21,.,/,/
N#Cc1ccc(-c2ccccc2)nc1SCC(=O)c1cc2ccccc2oc1=O,.,/,/
COc1ccc2ccc(=O)oc2c1,.,/,/
CCn1c(C)nc2cc(C(=O)NNS(=O)(=O)c3c(C)c(C)cc(C)c3C)ccc21,.,/,/
COc1ccc(C#Cc2c(-c3ccc(OC)cc3)oc3ccc(-c4ccc(OC)cc4)cc23)cc1,+,/,+
CCOCCn1c(SCc2ccc(F)cc2)nc2c1c(=O)[nH]c(=O)n2C,.,.,/
COc1ccccc1Oc1c(C)oc2cc(OC(=O)c3ccco3)ccc2c1=O,105,.,+
CN(C)S(=O)(=O)c1ccc(C(=O)OCn2nnc3ccccc3c2=O)cc1,.,/,/
O=C(Nc1cccc(-c2cn3cccnc3n2)c1)c1ccc(Br)o1,55,.,+
CCn1c(-c2ccc(C)cc2)n[nH]c1=S,.,/,/
COc1ccc(C2N=C(c3ccccc3)C(C)(C)N2O)cc1 (centres undefined),.,/,/
Cc1cccn2c(=O)c3cc(C(=O)NCc4cccnc4)c(=N)n(C(C)C)c3nc12,33,.,+
